Bioassay records: PubChem, National Center for Advancing Translational Sciences (NCATS)
Tau fil binding: tau filament binding; P10636; recombinant tau filaments, thioflavin S fluorescence, 15 h; filaments grown with octadecylsulfate alongside compound; Potency, µM (top dose mostly 57.1 µM); 71,000 tested, 2% active;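 note: actives lower thioflavin S fluorescence by blocking filaments or displacing dye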
Target sequence (P10636 whole entry, looked up): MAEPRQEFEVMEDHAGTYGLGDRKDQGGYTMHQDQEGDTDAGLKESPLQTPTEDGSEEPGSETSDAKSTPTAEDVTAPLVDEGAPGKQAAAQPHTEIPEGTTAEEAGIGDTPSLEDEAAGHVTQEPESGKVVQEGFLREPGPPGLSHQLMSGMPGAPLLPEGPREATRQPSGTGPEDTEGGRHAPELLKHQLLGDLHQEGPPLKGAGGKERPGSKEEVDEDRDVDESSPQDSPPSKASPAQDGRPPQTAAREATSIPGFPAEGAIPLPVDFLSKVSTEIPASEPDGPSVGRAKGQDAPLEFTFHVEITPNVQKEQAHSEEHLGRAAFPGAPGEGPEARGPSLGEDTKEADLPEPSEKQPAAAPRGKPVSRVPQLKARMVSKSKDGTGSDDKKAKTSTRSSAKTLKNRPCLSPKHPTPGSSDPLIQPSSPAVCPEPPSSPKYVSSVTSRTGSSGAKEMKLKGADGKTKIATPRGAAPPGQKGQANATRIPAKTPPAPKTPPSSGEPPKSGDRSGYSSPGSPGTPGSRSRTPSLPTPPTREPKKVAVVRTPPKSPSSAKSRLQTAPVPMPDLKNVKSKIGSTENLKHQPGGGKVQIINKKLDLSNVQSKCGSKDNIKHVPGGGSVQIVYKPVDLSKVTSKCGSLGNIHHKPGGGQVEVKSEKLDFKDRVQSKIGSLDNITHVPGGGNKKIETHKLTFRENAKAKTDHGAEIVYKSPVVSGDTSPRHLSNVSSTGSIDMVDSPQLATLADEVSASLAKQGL
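His-tagged recombinant human tau (exons 2, 3, 10; 1 uM final) fibrillized with 30 uM sodium octadecylsulfate, 15 h at 37 C, in pH 7.4 HEPES buffer with 10 uM thioflavine S and 5 mM DTT. Reduced ThS fluorescence (450/510 nm) marks activity.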
p53ts 32C tox: cytotoxicity in p53ts cells at permissive temperature | H1299-p53A138V at 32C, ATP luminescence viability, 24 h | Potency, µM (titrated, usually from 46.1 µM), hits mostly cytotoxic | 130,000 tested, 0.93% active | AID 924; note: nearly all actives have a fitted effect of over 55% in size
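H1299-p53 A138V cells (temperature-sensitive p53) exposed 24 h to up to 46 uM compound at 32C, where p53 is wild-type in conformation. Viability read as ATP luminescence and normalised to DMSO and 100 uM tamoxifen. AC50 fitted with the Hill equation.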
ERK AVP block: vasopressin-driven ERK pathway inhibition. AID 995. HEK293-V1b, vasopressin-stimulated pERK AlphaScreen. Potency, µM (doses to about 57.5 µM), hits mostly inhibitors. 72,000 tested, 0.99% active; note: nearly all actives have a fitted effect of over 55% in size
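qHTS, compounds titrated on V1b-expressing HEK293 cells. Preincubation 30 min at 37C, vasopressin 25 nM for 5 min, lysis 10 min, bead incubation 5 hr at room temperature.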
p53ts 39C tox: p53ts cell cytotoxicity, nonpermissive temperature; 130,000 tested, 1.5% active; Potency, µM (top dose mostly 46.1 µM), hits mostly cytotoxic; H1299-p53A138V viability at 39C, ATP luminescence, 24 h; AID 902; note: nearly all actives have a fitted effect of over 55% in size
TsaE inh: inhibitors of E. coli YjeE (TsaE); 71,000 tested, 0.05% active; purified YjeE enzyme, qHTS inhibition assay; P0AF67; Potency, µM
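Purified YjeE (10 uM) with BODIPY Texas Red-labeled ADP probe (2 uM); compounds pin-transferred, 15 min at room temperature. Binding inhibition read as decreased fluorescence polarization; ADP titration as control.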
DNA Pol III inh: blocks replication by bacterial DNA polymerase III holoenzyme; reconstituted DNA polymerase III holoenzyme replication, biochemical; Potency, µM (doses to about 57.1 µM); 71,000 tested, 0.25% active; AID 603
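Reconstituted *E. coli* holoenzyme (0.35 nM Pol III, 1 nM beta, 154 nM SSB, 2 nM primase) was preincubated with compound for 15 min at RT. Synthesis on 1.4 nM ssM13Gori ran 35 min, then was stopped with PicoGreen/EDTA and read as dsDNA fluorescence.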
Numbers stand for hits; 0 = inactive; ? = inconclusive; - = no result shown; [ ] = dose if it differs, or a comment. The list is not random: actives were taken first. Their share in the collection is about 3.2%. Calls come from the whole dose curve; as a rule, active = well fitted curve in the direction sought with a large enough effect; inconclusive = small, poorly fitted or top-dose-only effect, or another doubt; inactive = no such curve, though single readings can be large; an effect the other way counts as inactive or inconclusive.

SMILES	Tau fil binding	p53ts 32C tox	ERK AVP block	p53ts 39C tox	TsaE inh	DNA Pol III inh
CN1CCN(c2ncnc3ccc(-c4cccc(NS(C)(=O)=O)c4)cc23)CC1	0	0	3.2µM	0	0	0
COc1ccccc1-c1ccc2ncnc(N3CCN(C)CC3)c2c1	0	0	0	0	0	0
CC1CCC2C(=O)OC(CN=[N+]=[N-])CN2C1c1ccc(Br)cc1 (stereo not given)	-	0[9.22 µM]	0[11.5 µM]	0[9.22 µM]	-	-
Cc1ccn2c(Nc3ccccc3)c(-c3c[nH]c4ccccc34)nc2c1	-	0	-	16µM	-	-
COc1ccc(-c2cc(C(F)(F)F)nc(SCCC(=O)Nc3cc(C)ccc3O)n2)cc1	-	0	-	10µM	-	-
O=C(Nc1ccc(-c2cn3ccsc3n2)cc1)C1CCCC1	0	5µM	0	2.5µM	0	0
O=C(O)CCSc1nnc(-c2ccc(Cl)cc2Cl)o1	-	13µM	-	?	-	-
Cc1ccc(C)c(N2CCN(CCCNC(=O)c3cnn(-c4ccc(F)cc4)c3C3CCN(C(=O)OC(C)(C)C)CC3)CC2)c1	-	?	-	25.1µM	-	-
Cc1cccc(OCC(=O)OCc2cc(=O)n3nc(-c4cccs4)sc3n2)c1	-	0	-	0	-	-
CC(=O)Nc1ccc(C(=O)Nc2ccc3c(c2)OCO3)cc1	20µM	0	0	0	0	0
COc1ccc(S(=O)(=O)c2ccc(OC)c(OC)c2)cc1OC	0	0	16µM	0	0	0
O=C(CSc1nnc(COc2ccccc2Cl)o1)NC(=O)NC1CCCC1	0	0	20µM	0	0	0
Cc1csc(NC(=O)CSCC(=O)Nc2ccccc2)n1	0	0	31.6µM	0	0	0
COc1ccc(C(=O)CC2(O)C(=O)N(Cc3ccccc3)c3ccc(Br)cc32)cc1 (stereo not given)	-	0	-	13µM	-	-
Cc1ccc(C)c(N2CCN(CCCNC(=O)c3cnn(-c4ccccc4Cl)c3C3CCN(C(=O)OC(C)(C)C)CC3)CC2)c1	-	0	-	15.8µM	-	-
Cn1c(CSCc2ccc(F)cc2)nnc1SCC(=O)Nc1nccs1	0	0	?	0	0	0
N#CC(C(=O)NCc1ccco1)c1nc2ccccc2nc1N1CCOCC1 (stereo not given)	3.98µM	0	0	0	0	0
c1ccc(-c2nc(-c3ccccn3)no2)cc1	-	5.6µM	-	7.1µM	-	-
CCOC(=O)CNC(=O)CSc1ncnc2c1cnn2-c1ccc(Cl)cc1	0	0	0	0	0	0
Cc1ccc(Cl)cc1N1CCN(CCCNC(=O)Cn2ncc3c([nH]c4ccccc43)c2=O)CC1	-	0	-	-	-	-
Nc1ccn([C@H]2CC[C@H](CO)O2)c(=O)n1	0	-	-	-	0	0
COc1cccc(C(=O)Cn2c(=N)n(C)c3ccccc32)c1	0	3.2µM	0	5µM	0	0
O=c1n(CC2CO2)c(=O)n(CC2CO2)c(=O)n1CC1CO1 (stereo not given)	0	0[1.84 µM]	0	16µM	?	0
Nc1ccc(S(=O)(=O)O)cc1	0	0[1.84 µM]	0	0	0	0
COc1cccc(OC(=O)CSc2nnc(-c3ccccc3OC)o2)c1	-	0	-	0	-	-
SMILES	Tau fil binding	p53ts 32C tox	ERK AVP block	p53ts 39C tox	TsaE inh	DNA Pol III inh
N#Cc1cccc(-c2nccc(NCc3cccs3)n2)c1	0	0	?	?	0	0
CC(C)(C)N=C1NC(=NC(C)(C)C)c2ccccc21	2.5µM	0	0	0	0	0
CCCCCn1c(=O)[nH]c2cc(C(=O)NCc3ccc(OC)cc3)ccc2c1=O	-	0	-	0	-	-
Cc1ccc2cc3cc(C(=O)N(C)c4ccccc4C)oc3nc2c1	-	?	-	10µM	-	-
Cc1ccc(OCCCCn2nnc3sc4c(c3c2=O)CCCC4)cc1	-	0	-	0	-	-
COc1ccccc1Cn1c(CNS(=O)(=O)c2c(C)cc(C)cc2C)nc2cccnc21	-	0	-	0	-	-
COc1ccccc1N1CCN(S(=O)(=O)c2cc(C(=O)Nc3ccc(Oc4ccccc4)cc3)ccc2F)CC1	-	0	-	0	-	-
Cc1ccc2c(c1)C(c1ccccc1)N(C(=O)COc1ccc(Cl)cc1Cl)CC(=O)N2 (stereo not given)	-	0	-	0	-	-
O=C(CSc1c[nH]c2ccccc12)N1CCOCC1	0	0	0	0	0	0
CCCc1cc(=O)oc2cc(C)c(CN3CCCC3)c(O)c12	13µM	0	0	0	0	0
O=C1O/C(=C\Br)CC[C@@H]1c1cccc2ccccc12	0	20µM	?	20µM	0	0
Cn1c(=O)c(-c2cc(F)cc(F)c2)nc2cnc(Nc3ccccc3)nc21	6.3µM	0	?	0	0	0
COC(=O)c1ccc(Nc2nnc(-c3ccc(C)c(S(=O)(=O)N4CCN(C)CC4)c3)c3ccccc23)cc1	-	0	-	0	-	-
COC(=O)c1cccc(NC(=O)c2nsc3ccccc23)c1	-	2.51µM	-	6.31µM	-	-
COc1ccc(C/C(O)=C(\C#N)c2nc3ccccc3s2)cc1	0	?	0	13µM	0	0
CCC(=O)N1CCc2cc(CNS(=O)(=O)c3ccc(NC(=O)CC(C)C)cc3)ccc21	-	0	-	0	-	-
CCOc1cc(-c2nnc(SCC(=O)NCc3ccccc3)nc2-c2ccc(OC)c(OCC)c2)ccc1OC	-	0	-	0	-	-
CCS(=O)(=O)c1ncc(Cl)c(C(=O)N2CCN(c3cccc(Cl)c3)CC2)n1	-	12.6µM	-	2.51µM	-	-
COc1ccc(CC(=O)Nc2cccc(-c3nnc(-c4ccccc4)o3)c2)cc1OC	0	0	5.01µM	0	0	0
O=C1c2ccccc2C(=O)c2c(Nc3ccc4c5c(cccc35)C(=O)c3ccccc3-4)cccc21	0[11.4 µM]	0[9.22 µM]	0[11.5 µM]	0[9.22 µM]	0	0[11.4 µM]
O=S(=O)(Nc1cccc(-c2ccc(N3CCCC3)nn2)c1)c1cc(F)ccc1F	-	0	-	0	-	-
C=C1CC[C@H]2C(C)(C)[C@H](O)CC[C@]2(C)[C@@H]1COc1ccc2ccc(=O)oc2c1	?	-	-	-	0	0
CCN(CCCNC(=O)C1CCN(S(=O)(=O)c2cccc3nonc23)CC1)Cc1ccccc1	20µM	0	0	0	0	0
COc1cccc(Cn2c(=O)c(C)nc3cnc(OCc4ccccc4)nc32)c1	31.6µM	0	0	0	0	0
Cc1cc(C(=O)Nc2ccc3c(c2)OCO3)cs1	0	13µM	0	10µM	0	0
SMILES	Tau fil binding	p53ts 32C tox	ERK AVP block	p53ts 39C tox	TsaE inh	DNA Pol III inh
CC(C)CCn1c(=O)c2sccc2n2c(CCCC(=O)NC(C)c3ccccc3)nnc12 (stereo not given)	-	0	-	0	-	-
O=C(c1cccs1)c1ccc(-c2cccs2)s1	0	7.94µM	0	10µM	0	0
Clc1cccc(N2CCN(c3nc4ccccc4n4nnnc34)CC2)c1	-	0	-	0	-	-
Cc1cccc(-c2noc(CN(C(C)C)S(=O)(=O)c3ccc(Br)cc3)n2)c1	-	0	-	0	-	-
c1ccc(-c2ccc(-c3ccccn3)nn2)nc1	0	12.6µM	0	10µM	0	0
CC(C)Oc1ccc(CNC(=O)C2CCN(c3nc4ccccc4nc3C(F)(F)F)CC2)cc1	-	0	-	0	-	-
Cc1ccc2nc(Cl)c3cc(C(=O)NCCCN(C)Cc4ccccc4)sc3c2c1	-	?	-	12.6µM	-	-
CCCOc1ccc(C2c3c(oc4ccccc4c3=O)C(=O)N2c2ccc(C)cn2)cc1OCC (stereo not given)	-	0	-	0	-	-
